The record followed here is PubChem BioAssay (Tox21).

Inconclusive results are not listed. Entries that show only a call come without a potency. Activity calls are given as the source filed them. Calls come from the whole dose curve.

The assay is described as follows: qHTS assay for small molecule agonists of the p53 signaling pathway - cell viability (AID 651633).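 Note: p53RE-bla HCT reporter cells with a stable beta-lactamase p53 reporter; nearly all actives have a fitted effect of over 30% in size.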 To be noted: p53RE-bla HCT-116 viability, ATP luminescence, 16 h; series mostly up to 83.3 µM. From the text:
National Center for Advancing Translational Sciences [NCATS]
NIH Chemical Genomics Center [NCGC]
U.S. Environmental Protection Agency [EPA]
National Institutes of Environmental Health Sciences [NIEHS]
National Toxicology Program [NTP]
U.S. Food and Drug Administration [FDA]
p53, a tumor suppressor protein, is activated following cellular insult, including DNA damage and other cellular stresses. The activation of p53 regulates cell fate by inducing DNA repair, cell cycle arrest, apoptosis, or cellular senescence. The activation of p53, therefore, is a good indicator of DNA damage and other cellular stresses. […] The activation of the reporter gene under culture conditions can be detected by fluorescence intensity. This cell line was used to screen the Tox21 compound library in a 1536-well plate format and to identify agonists that activate the p53 signaling pathway.
Tox21 Assay Protocol Summary:
The p53RE-bla cells were dispensed at 4,000 cells/5 ul/well in 1536-well black wall/clear bottom plates using a Multidrop dispenser. After the assay plates were incubated at a 37 C/5% CO2 incubator for 5 hours, 23 nL of compounds dissolved in DMSO, positive controls or DMSO only was transferred to the assay plate by a pin tool. The plates were incubated at 37 C for 16 hours. After 1 uL of LiveBLAzerTM B/G FRET substrate was added using a Flying Reagent Dispenser, the plates were incubated at room temperature for 2 hours, and fluorescence intensity was measured by an Envision plate reader.
For cell viability readout that measures cytotoxicity, 4 ul/well of CellTiter-Glo reagent was added into the assay plates using a Flying Reagent Dispenser. After 30 min incubation at room temperature, the luminescence intensity in the plates was measured using a ViewLux plate reader.
(In general: In qHTS, concentration-response curves come from the screen itself.)
For the compound `C=C(C)CC(C)(C)C`, the Potency result was “inactive”.

As for `Oc1ccc(Cc2ccccc2O)cc1`, the Potency result was “inactive”.

Turning to `CCCOC(=O)NCCCN(C)C`, the Potency result is “inactive”.

Turning to `O=Cc1ccc(CO)o1`, the Potency result was “inactive”.

Consider `N[C@@H](Cc1cc(I)c(Oc2ccc(O)c(I)c2)c(I)c1)C(=O)O`, for which the Potency result is “inactive”.

Regarding `CC1(C)[C@@H](O[C@H]2O[C@H](C(=O)O)[C@@H](O)[C@H](O)[C@H]2O[C@@H]2O[C@H](C(=O)O)[C@@H](O)[C@H](O)[C@H]2O)CC[C@]2(C)[C@H]3C(=O)C=C4[C@@H]5C[C@@](C)(C(=O)O)CC[C@]5(C)CC[C@@]4(C)[C@]3(C)CC[C@@H]12`, the Potency entry is “inactive”.

With `Cc1ccccc1Cl`, the Potency result is “inactive”.

For the compound `CCc1cccc(CC)c1N`, the Potency result was “inactive”.

`CS(=O)(=O)c1ccc(Cl)cc1`: the Potency result was “inactive”.

On to `CN1CCCC1=O`, for which the Potency result is “inactive”.

Turning to `COc1ccccc1[N+](=O)[O-]`, the Potency entry is “inactive”.

On to `CCOC(=O)c1ccc(O)cc1`, for which the Potency entry was “inactive”.

Regarding `Cc1ccc(C)c(S(=O)(=O)O)c1`, the Potency result is “inactive”.

Take `OCC(CO)(CO)CO`: the Potency result is “inactive”.

With `CC(COCC(C)OC(=O)c1ccccc1)OC(=O)c1ccccc1` (stereo not given), the Potency entry was “inactive”.

On to `C1CCCNCC1`, for which the Potency result was “inactive”.

As to `CO[Si](CCCNCCN)(OC)OC`, the Potency result is “inactive”.

As for `CCCCCCC(=O)O`, the Potency entry is “inactive”.

In the case of `C=C1C[C@]23C[C@@]1(O)CC[C@H]2[C@@]12C=C[C@H](O)[C@@](C)(C(=O)O1)[C@H]2[C@@H]3C(=O)O`, the Potency entry is “inactive”.

In the case of `COC(=O)/C=C\C(=O)OC`, the Potency entry was “inactive”.

As for `NC1CCCCC1N` (stereo not given), the Potency entry was “inactive”.

With `NC(=O)NC(N)=O`, the Potency entry is “inactive”.

Take `CC(=O)OCCC(C)C`: the Potency result was “inactive”.

`CC(O)CNCC(C)O` (stereo not given): the Potency entry is “inactive”.

Turning to `OB(O)O`, the Potency entry was “inactive”.

Consider `CCCOCC(C)O` (stereo not given), for which the Potency result is “inactive”.

As for `COC(=O)CCCCC(=O)OC`, the Potency entry was “inactive”.

Consider `CC[N+](CC)(CC(=O)Nc1c(C)cccc1C)Cc1ccccc1`, for which the Potency result was “inactive”.

As for `OCC(O)CS` (stereo not given), the Potency result was “inactive”.

Turning to `C[Si](C)(C)N[Si](C)(C)C`, the Potency entry is “inactive”.

As for `NC(N)=S`, the Potency result is “inactive”.

Take `C=C(CC(=O)O)C(=O)O`: the Potency entry is “inactive”.

For `CCCCCCCCO`, the Potency result was “inactive”.

Take `c1cnc2c(c1)ccc1cccnc12`: the Potency entry is “inactive”.

As for `O=C(O)Cc1c[nH]c2ccccc12`, the Potency result was “inactive”.

Take `CCCCCC(C)=O`: the Potency entry was “inactive”.

Turning to `OC[C@H]1O[C@@H](Oc2ccc(O)cc2)[C@H](O)[C@@H](O)[C@@H]1O`, the Potency result was “inactive”.

Turning to `Cc1ccncc1`, the Potency entry was “inactive”.

As to `CC(C)c1ccc(C(C)C)cc1`, the Potency result is “inactive”.

For the compound `O=C1CCCCCCCCCCC1`, the Potency result is “inactive”.
